Source: the supplement of paper PMC10681739

biological target: T1, ETS1 (UniProt P14921); test: TF binding intensity (PBM fluorescence), negative control probe (arbitrary fluorescence units); higher = stronger binding
T1 sequence: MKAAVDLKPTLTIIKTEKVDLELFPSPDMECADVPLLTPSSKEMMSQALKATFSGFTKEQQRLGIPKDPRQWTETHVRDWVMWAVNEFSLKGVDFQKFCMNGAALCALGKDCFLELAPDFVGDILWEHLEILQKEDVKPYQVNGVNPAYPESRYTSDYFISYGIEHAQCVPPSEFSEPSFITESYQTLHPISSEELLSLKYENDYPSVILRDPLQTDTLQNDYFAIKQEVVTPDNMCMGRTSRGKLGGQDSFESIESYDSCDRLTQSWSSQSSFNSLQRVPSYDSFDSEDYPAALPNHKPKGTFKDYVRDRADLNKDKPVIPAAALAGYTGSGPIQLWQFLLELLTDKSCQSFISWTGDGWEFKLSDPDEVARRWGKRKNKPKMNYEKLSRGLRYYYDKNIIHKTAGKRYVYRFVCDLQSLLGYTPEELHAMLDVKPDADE
Experimental: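 gcPBM negative-control 36-bp genomic probes lacking TF binding sites. Each was incubated with recombinant human ETS1 or RUNX1 alone and detected by antibody fluorescence. Values are medians over replicate spots (4 spots for the ETS1-RUNX1 arrays, 3 for the ETS1-ETS1 array). The probes sit in constant array flanks that are not printed.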

Point of comparison: “CTGGATTTCTGTACTTTGGTTGGCTTATATTACATC (protein concentration 10 nM)”, TF binding intensity 171. Against it:
- ATTCCAATCCTATGTGCTTTAAAGCTTCTAGACATT (protein concentration 10 nM) — lower, 119
- TTATAGCATCTATTTATGTAAATCATATCTCCTTTT (protein concentration 10 nM) — lower, 101
- GAGCCCTTCTGGCCTCCCTGTATAAGTCCAGACTGA (protein concentration 10 nM) — lower, 96.9
- AACTTGAAGTCACCACATGAAAGGTTCCAATGCAGC (protein concentration 10 nM) — lower, 121
- TTGGGACCAATTTGACCCACAAACCCTGAAAAAGAG (protein concentration 1 nM) — higher, 497
- TCAGCCTGAGAGCTATGTGGGTGAATAAAAATAAAA (protein concentration 1 nM) — higher, 499
- GAAAGAGGCACATGGTGCCTCACAGCCTCCTCCCAG (protein concentration 10 nM) — lower, 128
- GAGCATCACAAGGTCAGAGGAGGGGGCGGCCAGGGT (protein concentration 10 nM) — higher, 240
- AGTTTTTTGTTTTGAGCCGCAGTCTCGCTCTGTCGC (protein concentration 1 nM) — higher, 351
- CACAGGTTCTTCTTCAAGGGCAGGGCACTGCACCTT (protein concentration 10 nM) — lower, 110
- TTCATAACGTTATACACCACAATGCTAAAAAAATGA (protein concentration 1 nM) — higher, 672
- GGTATCGAGCTCGGGGGACTGGGCTGCGGGGGACGT (protein concentration 10 nM) — higher, 264
- GGTAATAGTTACTGCTGTGGTCTGAATGTTTGTGTC (protein concentration 1 nM) — higher, 555
- CTTATTATTAATGGTCATTAGCCACAGTCACCACCA (protein concentration 10 nM) — lower, 137
- CATATAACTGGTAGAACATCAGGTGTGGGTGGATCA (protein concentration 10 nM) — lower, 111
- AGAGGCATGAAAACAAATGAGACTAGGATGAGTTGG (protein concentration 10 nM) — lower, 131
- TAGTTAAGACCTCTTAAGTCATAATAATATTGCCTA (protein concentration 10 nM) — lower, 102
- GAAAACACTAGCGTGACCTCAACAACTAAGATTAAA (protein concentration 1 nM) — higher, 490
- GTGAATTCAAAACAACCCACAGTTTTAATTCTCTGT (protein concentration 1 nM) — higher, 452
- CTCTGTTACAAAGCTTCACTTCTTAAGAGAGGGCTG (protein concentration 10 nM) — lower, 134
- AGCAGAGTGTGATGAATGGATTCATATACGGTCTGA (protein concentration 10 nM) — lower, 103
- GAGGGTCCCGGCTCTGCCGCAGGCGGGCGGGGCAGA (protein concentration 1 nM) — higher, 339
- AGCAGATCATTTGAGCCTGGGAGGCGCACATGGCAG (protein concentration 10 nM) — lower, 116
- GTTGGGCCCCCTGGGCCTTGTTCTCGGGATCCAGGG (protein concentration 10 nM) — lower, 111
- TAACAGGGAGATAAAACGGGTGAGAGCCCCCTAGGA (protein concentration 10 nM) — lower, 103
- GTCCCCTCAAGGACCCCCAGTGCAGGTGAAAAACTG (protein concentration 10 nM) — higher, 174
- TCTGAATGCTAAGCTCATCGAAGACGCCCAGCACTT (protein concentration 10 nM) — lower, 123
- CCAGTGCCCTTGAAATGAAATGGGACTTGCAAGGAG (protein concentration 10 nM) — lower, 121
- AGTTCAAAAAAGCCCAAATGCTATAGGGACAACAAC (protein concentration 10 nM) — lower, 148
- ACCCTGAGCCCTCTCCCGCTCCCTGGGTCTCAGCCT (protein concentration 10 nM) — lower, 98.1
- CCACGCTTTGCCAGCACTTTCCCCTGCCTCGTCTGT (protein concentration 10 nM) — lower, 119
- CATAGTTGCACCTGGTCTACTTTGCTGTCAATTTGT (protein concentration 10 nM) — lower, 126
- AGTTTCACTGCCCTAAAAATCCTCCGTGCGCCGCCT (protein concentration 10 nM) — lower, 123
- TACTACTATAAAGATGGATACATGTCGTTATACATT (protein concentration 10 nM) — lower, 106
- AAAACTAAAAGTAGAACCACCATATGATCCAGTAAT (protein concentration 1 nM) — higher, 504
- TTCTAAAGAAATCACAGTCAAATCTACCATTTGCGT (protein concentration 10 nM) — lower, 99.5
- ATGTTTTCGGTTCTTAGGACCCAGGTGCTCACCACA (protein concentration 10 nM) — lower, 106
- GTCAAAGGCTCTGCAGAGTCAAGTAGCCTCCCACTT (protein concentration 10 nM) — lower, 112
- AGTATGAGTTTGAATACACAGAACCTTTCTCATTCT (protein concentration 10 nM) — lower, 106
